In PubChem BioAssay (NCI):
The panel holds about 83,000 compounds, 20% with a hit somewhere; the sample as a whole holds those more often.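 Plates (96-well) were seeded with cells, treated with compound at one concentration, and incubated for 48 hours before percent growth was determined.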 Active and inactive are the calls of the source. How the source made its calls: active means growth percent below 10; inactive means the rest.

What was measured:
Test in all cases: NCI-60 one-dose screen, 48 h (100 = growth as untreated, 0 = no growth, -100 = all killed)
Conditions in all cases: 10 µM unless noted
HCT-15 colon = test system: HCT-15 colon
HT29 colon = test system: HT29 colon
SNB-75 CNS = test system: SNB-75 CNS
SNB-19 CNS = test system: SNB-19 CNS
U251 CNS = test system: U251 CNS
PC-3 prostate = test system: PC-3 prostate
SK-MEL-5 melanoma = test system: SK-MEL-5 melanoma
UACC-62 melanoma = test system: UACC-62 melanoma
SK-MEL-28 melanoma = test system: SK-MEL-28 melanoma
LOX IMVI melanoma = test system: LOX IMVI melanoma

Measured: growth

NC(=O)c1c(Br)n(C2OC(CO)C(O)C2O)c2ncnc(N)c12 (configuration not stated)
active: HCT-15 colon 3.75% | PC-3 prostate -10.5% | UACC-62 melanoma 8.21% | SK-MEL-28 melanoma -4.78%
inactive: HT29 colon 16.3% | SNB-75 CNS 37.5% | SNB-19 CNS 53.9% | U251 CNS 33.4% | SK-MEL-5 melanoma 50.7%

O=[N+]([O-])/C=C\c1ccc(Cl)c(Cl)c1
inactive: HCT-15 colon 26.1% | SNB-75 CNS 42% | SNB-19 CNS 61.5% | U251 CNS 19.3% | PC-3 prostate 70.1% | SK-MEL-5 melanoma 56.3% | UACC-62 melanoma 58.9% | SK-MEL-28 melanoma 89.7%
active: HT29 colon -40.4%

OCCCCCNC1CCCCC1
inactive: HCT-15 colon 96.1% | HT29 colon 90.7% | SNB-75 CNS 101% | SNB-19 CNS 112% | U251 CNS 101% | PC-3 prostate 101% | SK-MEL-5 melanoma 96.7% | UACC-62 melanoma 102% | SK-MEL-28 melanoma 95%

O=C1NC(=O)C(=Cc2cn(CCCCCCn3c4ccccc4c(=O)c4ccccc43)c3ccccc23)C(=O)N1
inactive: HCT-15 colon 75.1% | HT29 colon 97.2% | SNB-75 CNS 94.5% | SNB-19 CNS 86% | U251 CNS 90.4% | PC-3 prostate 84% | SK-MEL-5 melanoma 90.5% | UACC-62 melanoma 63.5% | SK-MEL-28 melanoma 102%

O=P(N1CC1)(N1CC1)N1CCc2ccccc21
inactive: HCT-15 colon 115% | HT29 colon 104% | SNB-75 CNS 91.1% | SNB-19 CNS 102% | U251 CNS 95.5% | PC-3 prostate 88.6% | SK-MEL-5 melanoma 109% | UACC-62 melanoma 92.8% | SK-MEL-28 melanoma 115%

NC(=S)c1cn(C2OC(CO)C(O)C2O)c2ncnc(N)c12 (configuration not stated)
active: HCT-15 colon -11.2% | HT29 colon 2.78% | SNB-75 CNS -8.8% | SNB-19 CNS 9.97% | U251 CNS -7.25% | PC-3 prostate 6.45% | SK-MEL-5 melanoma -73.7% | UACC-62 melanoma -77.1% | LOX IMVI melanoma -22.9% | SK-MEL-28 melanoma -40.3%

CC(CO)NC1CCCCC1 (configuration not stated)
inactive: HCT-15 colon 100% | HT29 colon 117% | SNB-75 CNS 86.9% | SNB-19 CNS 102% | U251 CNS 98.9% | PC-3 prostate 105% | SK-MEL-5 melanoma 104% | UACC-62 melanoma 104% | SK-MEL-28 melanoma 114%

COc1ccc(/C=C\c2cc(OC)c(OC)c(OC)c2)c(NS(=O)(=O)c2ccc(Cl)cc2)c1O
active: SK-MEL-5 melanoma -1.82%
inactive: HCT-15 colon 13.4% | HT29 colon 17.1% | SNB-75 CNS 18.9% | SNB-19 CNS 53.4% | U251 CNS 12.3% | PC-3 prostate 26.1% | UACC-62 melanoma 40.9% | LOX IMVI melanoma 10.7% | SK-MEL-28 melanoma 60.3%

Cc1c(NS(=O)(=O)c2ccccc2)ccc([N+](=O)[O-])c1Cl
inactive: HCT-15 colon 64.9% | HT29 colon 76.4% | SNB-75 CNS 75.4% | SNB-19 CNS 61.7% | U251 CNS 63.5% | PC-3 prostate 56.2% | SK-MEL-5 melanoma 25.8% | UACC-62 melanoma 31.2% | SK-MEL-28 melanoma 70.5%

CN[C@@]1(c2ccccc2Cl)CCCC[C@@H]1NCC1CCCO1 (some centres not stated)
inactive: HCT-15 colon 104% | HT29 colon 101% | SNB-75 CNS 88.2% | SNB-19 CNS 95.8% | U251 CNS 98.2% | PC-3 prostate 94.2% | SK-MEL-5 melanoma 102% | UACC-62 melanoma 96.5% | LOX IMVI melanoma 97.8% | SK-MEL-28 melanoma 101%

O=C1CC2(CC3(Cl)C(Cl)=C(Cl)C2(Cl)C3(Cl)Cl)C(=O)O1 (configuration not stated)
inactive: HCT-15 colon 113% | HT29 colon 113% | SNB-75 CNS 89.4% | SNB-19 CNS 106% | U251 CNS 107% | PC-3 prostate 93.6% | SK-MEL-5 melanoma 102% | UACC-62 melanoma 112% | SK-MEL-28 melanoma 112%

O=C1C2CCC1C(N1CCCC1)CC2 (configuration not stated)
inactive: HCT-15 colon 98.6% | HT29 colon 102% | SNB-75 CNS 79.8% | SNB-19 CNS 102% | U251 CNS 100% | PC-3 prostate 93.1% | SK-MEL-5 melanoma 99.9% | UACC-62 melanoma 96.6% | SK-MEL-28 melanoma 102%

NC(CCl)CCl
inactive: HCT-15 colon 87.3% | HT29 colon 97.8% | SNB-75 CNS 90.3% | SNB-19 CNS 105% | U251 CNS 99.8% | PC-3 prostate 104% | SK-MEL-5 melanoma 99.4% | UACC-62 melanoma 99.9% | SK-MEL-28 melanoma 98.3%

COP(=S)(N1CC1)N1CC1
inactive: HCT-15 colon 109% | HT29 colon 103% | SNB-75 CNS 103% | SNB-19 CNS 112% | U251 CNS 108% | PC-3 prostate 91.9% | SK-MEL-5 melanoma 104% | UACC-62 melanoma 109% | LOX IMVI melanoma 104% | SK-MEL-28 melanoma 114%

Cc1ccc(Nc2nc3c(s2)C2=CC[C@@H]4[C@H](CC[C@]5(C)C(=O)CC[C@@H]45)[C@@]2(C)CC3)cc1
inactive: HCT-15 colon 17% | HT29 colon 15% | SNB-75 CNS 28.7% | SNB-19 CNS 55.4% | U251 CNS 33.4% | PC-3 prostate 33% | SK-MEL-5 melanoma 56.6% | UACC-62 melanoma 68.3% | SK-MEL-28 melanoma 37.6%

CN(C)CC(C(=O)Cc1ccccc1)c1ccccc1 (configuration not stated)
inactive: HCT-15 colon 37.2% | HT29 colon 30% | SNB-75 CNS 73.4% | SNB-19 CNS 100% | U251 CNS 110% | PC-3 prostate 73.2% | SK-MEL-5 melanoma 97.2% | UACC-62 melanoma 112% | SK-MEL-28 melanoma 96.5%

C[C@@]12CC=C3c4nc(Nc5cccc(O)c5)sc4CC[C@]3(C)[C@H]1CC[C@]1(C)C(=O)CC[C@@H]21
active: HCT-15 colon -47.9% | HT29 colon -29% | LOX IMVI melanoma -52.7%
inactive: SNB-75 CNS 37.3% | SNB-19 CNS 57.9% | U251 CNS 18.8% | PC-3 prostate 28.1% | SK-MEL-5 melanoma 64.8% | UACC-62 melanoma 28.8% | SK-MEL-28 melanoma 41.2%

CCCCCCCCCCCCCCCCCC1OC[C@@H](COC(=O)O[C@@H](C(=O)O[C@H]2C[C@@]3(O)[C@@H](OC(=O)c4ccccc4)[C@@H]4[C@]5(OC(C)=O)CO[C@@H]5C[C@H](O)[C@@]4(C)C(=O)[C@H](OC(C)=O)C(=C2C)C3(C)C)[C@@H](NC(=O)c2ccccc2)c2ccccc2)O1 (some centres not stated)
inactive: HCT-15 colon 100% | HT29 colon 18.2% | SNB-75 CNS 50.2% | SNB-19 CNS 62.1% | U251 CNS 58% | PC-3 prostate 46.6% | SK-MEL-5 melanoma 75.7% | UACC-62 melanoma 58.7% | SK-MEL-28 melanoma 59%

Nc1ccc2c(c1)Cc1cc(Br)ccc1-2
inactive: HCT-15 colon 101% | HT29 colon 119% | SNB-75 CNS 76.6% | SNB-19 CNS 101% | U251 CNS 104% | PC-3 prostate 89.6% | SK-MEL-5 melanoma 104% | UACC-62 melanoma 88.8% | LOX IMVI melanoma 94.2% | SK-MEL-28 melanoma 116%

CCC(C)(C)[C@H](NC(=O)[C@H]1CCCCN1C)C(=O)N(C)[C@H](C[C@@H](OC(C)=O)c1nc(C(=O)N[C@@H](Cc2ccccc2)C[C@H](C)C(=O)O)cs1)C(C)C
active: HCT-15 colon 6.87% | HT29 colon -2.9% | SNB-75 CNS 6.25% | SK-MEL-5 melanoma -18.1%
inactive: SNB-19 CNS 17.8% | U251 CNS 12.1% | PC-3 prostate 24.9% | UACC-62 melanoma 30.9% | LOX IMVI melanoma 16.1% | SK-MEL-28 melanoma 44.6%

COC(C(=O)[C@@H](O)[C@@H](C)O)[C@@H]1Cc2cc3cc(O[C@H]4C[C@@H](O[C@H]5C[C@@H](O)[C@H](O)C(C)O5)[C@H](O)C(C)O4)c(C)c(O)c3c(O)c2C(=O)[C@H]1O[C@H]1C[C@@H](O[C@H]2C[C@@H](O[C@H]3C[C@@H](O)[C@@H](O)C(C)O3)[C@@H](O)C(C)O2)[C@H](O)C(C)O1 (some centres not stated)
inactive: HCT-15 colon 47.7% | SNB-19 CNS 11.7% | PC-3 prostate 21.6%
active: HT29 colon -11.9% | SNB-75 CNS -31.8% | U251 CNS 1.11% | SK-MEL-5 melanoma -49.2% | UACC-62 melanoma -52.2% | SK-MEL-28 melanoma -9.88%

CCCCOc1ccc(C(N)Cc2ccccc2)cc1 (configuration not stated)
inactive: HCT-15 colon 84.9% | HT29 colon 75.4% | SNB-75 CNS 71.2% | SNB-19 CNS 97% | U251 CNS 88.1% | PC-3 prostate 79.5% | SK-MEL-5 melanoma 92.8% | UACC-62 melanoma 105% | SK-MEL-28 melanoma 105%

CN1C(=O)N[C@H]2[C@@H]3NC(=O)c4ccc(Br)n4[C@@H]3C[C@]21O
active: HCT-15 colon 3.29% | HT29 colon -15.6% | SNB-75 CNS -70.3% | SNB-19 CNS -15.6% | U251 CNS -13.8% | PC-3 prostate -11.7% | SK-MEL-5 melanoma -76.7% | UACC-62 melanoma -54.2% | SK-MEL-28 melanoma -34.9%

CC(=O)O[C@H]1C(=O)[C@@]2(C)[C@H]([C@H](OC(=O)c3ccccc3)[C@]3(O)C[C@H](OC(=O)[C@H](OC(=O)OCC4COC(C)(C)O4)[C@@H](NC(=O)c4ccccc4)c4ccccc4)C(C)=C1C3(C)C)[C@]1(OC(C)=O)CO[C@@H]1C[C@@H]2O (some centres not stated)
inactive: HCT-15 colon 29.2% | SNB-75 CNS 41.9% | SNB-19 CNS 36.6% | U251 CNS 34.4% | PC-3 prostate 38.7% | SK-MEL-5 melanoma 44.1% | UACC-62 melanoma 34.4% | SK-MEL-28 melanoma 43.8%
active: HT29 colon 9.74%

CCC1(C(C)C)C(=O)NC(=S)NC1=O
inactive: HCT-15 colon 97.6% | HT29 colon 112% | SNB-75 CNS 95.5% | SNB-19 CNS 108% | U251 CNS 95.9% | PC-3 prostate 95.6% | SK-MEL-5 melanoma 98.8% | UACC-62 melanoma 103% | LOX IMVI melanoma 102% | SK-MEL-28 melanoma 109%

CCOC(=O)[C@@H](C)C[C@H](Cc1ccccc1)NC(=O)c1csc([C@@H](C[C@H](C(C)C)N(C)C(=O)[C@@H](NC(=O)[C@H]2CCCCN2C)C(C)(C)CC)OC(C)=O)n1
inactive: SNB-19 CNS 17.6% | PC-3 prostate 24.1% | UACC-62 melanoma 33.1% | LOX IMVI melanoma 14.3% | SK-MEL-28 melanoma 38.6%
active: HCT-15 colon 8.77% | HT29 colon -4.94% | SNB-75 CNS -5.95% | U251 CNS 9.55% | SK-MEL-5 melanoma -15.3%

CCn1nccc1NC(=O)C(=O)c1cn(Cc2ccc(F)cc2)c2cccc(OC)c12
inactive: HCT-15 colon 91.8% | HT29 colon 112% | SNB-75 CNS 91% | SNB-19 CNS 90.9% | U251 CNS 92.1% | PC-3 prostate 90.6% | SK-MEL-5 melanoma 87.3% | UACC-62 melanoma 78.4% | SK-MEL-28 melanoma 107%
